Reference: PubChem BioAssay (NCATS)
Results filed as inconclusive are left out. Entries that show only a call come without a potency. Active and inactive are the calls of the source. Calls follow the shape of the dose curve; as a rule, active = well fitted inhibition curve with a large enough effect; inconclusive = small, poorly fitted or top-dose-only effect; inactive = flat fitted curve, though single readings scatter.

These compounds were tested on astro (assay: Drug repurposing screens with cells derived from glioblastoma tumor samples (AID 1345199; also: nearly all actives have a fitted effect of over 40% in size)). Details: viability, ATP luminescence, 48 h; series mostly up to 45.9 µM.
Description: CD133+ cells were isolated from GBM patient biopsies and cultured as neurospheres. Neurospheres from four patients were used to screen the NCATS pharmaceutical collection (NPC) library of approved drugs and bioactive compounds. […] The neurospheres were incubated with drugs for 48 hours in 1536-well format, then assayed with an ATP content cell viability assay. […] These hits were cherry picked to confirm activity in the four original GBM lines screened plus three other slower growing GMB lines (unable to yield enough cells for a full primary screen). Variable activities of the confirmed primary hits in the different GBM patient lines were observed. The patient line 206 responded to the greatest number of compounds and line 923 responded to the least amount of active compounds.
Potency is read from the fitted curve at half-maximal effect.

Structure (SMILES) | Potency
CC1(C)O[C@@H]2C[C@@H]3[C@H]4C[C@@H](F)C5=CC(=O)C=C[C@]5(C)[C@@]4(F)[C@@H](O)C[C@]3(C)[C@]2(C(=O)CO)O1 | inactive
COc1ccc(CC2c3cc(OC)c(OC)cc3CC[N+]2(C)CCC(=O)OCCCCCOC(=O)CC[N+]2(C)CCc3cc(OC)c(OC)cc3C2Cc2ccc(OC)c(OC)c2)cc1OC (stereo not drawn) | inactive
CC=CC1=C(C(=O)O)N2C(=O)[C@H](NC(=O)[C@H](N)c3ccc(O)cc3)[C@@H]2SC1 | inactive
COC(=O)C[C@](O)(CCCC(C)(C)O)C(=O)O[C@@H]1C(OC)=C[C@]23CCCN2CCc2cc4c(cc2[C@H]13)OCO4 | 0.251 µM (active)
Cc1nc2ccc(CN(C)c3ccc(C(=O)N[C@@H](CCC(=O)O)C(=O)O)s3)cc2c(=O)[nH]1 | inactive
O=C(O)CO.[NH2-].[NH2-].[Pt+2] | inactive
CC[C@H]1CN2CCc3cc(OC)c(OC)cc3[C@H]2C[C@@H]1C[C@@H]1NCCc2cc(OC)c(OC)cc21 | 0.447 µM (active)
C=CC(=O)Nc1cc2c(Nc3ccc(F)c(Cl)c3)ncnc2cc1OCCCN1CCOCC1 | 11.2 µM (active)
COc1c(N2C[C@@H]3CCCN[C@H]3C2)c(F)cc2c(=O)c(C(=O)O)cn(C3CC3)c12 | inactive
COC(=O)[C@]12CCC(C)(C)C[C@@H]1[C@@H]1C(=O)C=C3[C@@]4(C)C=C(C#N)C(=O)C(C)(C)[C@@H]4CC[C@@]3(C)[C@]1(C)CC2 | 3.16 µM (active)
O=c1[nH]c(=O)n(C2CCCO2)cc1F (stereo not drawn) | inactive
C=C1C(=CC=C2CCC[C@]3(C)[C@@H]([C@H](C)C=C[C@H](C)C(C)C)CC[C@@H]23)C[C@@H](O)C[C@@H]1O | 25.1 µM (active)
CN1c2cc(O)c(N=NC(N)=O)cc2CC1S(=O)(=O)O (stereo not drawn) | inactive
Nc1ccn([C@@H]2CS[C@H](CO)O2)c(=O)n1 | inactive
COc1cc(C(=O)NS(=O)(=O)c2ccccc2C)ccc1Cc1cn(C)c2ccc(NC(=O)OC3CCCC3)cc12 | inactive
COC(=O)C1=C(C)NC(C)=C(C(=O)OCCN2CCN(C(c3ccccc3)c3ccccc3)CC2)C1c1cccc([N+](=O)[O-])c1 (stereo not drawn) | inactive
CC(=O)SC[C@@H](C)C(=O)N1CCC[C@H]1C(=O)N[C@@H](Cc1ccccc1)C(=O)O | inactive
C[C@H]1C[C@@H]2[C@@H]([C@@H](O)C[C@@]3(C)[C@H]2CC[C@]3(O)C(=O)CO)[C@@]2(C)C=CC(=O)C=C12 | inactive
